Experimental findings from the supplement of paper PMC11732987, “Enantioselective OTUD7B fragment discovery through chemoproteomics screening and high-throughput optimisation” (Communications Chemistry, 2025) are described below.

Unmarked numbers belong to inactive results.

Sequence of UniProt Q53GS9 (Q53GS9 whole entry): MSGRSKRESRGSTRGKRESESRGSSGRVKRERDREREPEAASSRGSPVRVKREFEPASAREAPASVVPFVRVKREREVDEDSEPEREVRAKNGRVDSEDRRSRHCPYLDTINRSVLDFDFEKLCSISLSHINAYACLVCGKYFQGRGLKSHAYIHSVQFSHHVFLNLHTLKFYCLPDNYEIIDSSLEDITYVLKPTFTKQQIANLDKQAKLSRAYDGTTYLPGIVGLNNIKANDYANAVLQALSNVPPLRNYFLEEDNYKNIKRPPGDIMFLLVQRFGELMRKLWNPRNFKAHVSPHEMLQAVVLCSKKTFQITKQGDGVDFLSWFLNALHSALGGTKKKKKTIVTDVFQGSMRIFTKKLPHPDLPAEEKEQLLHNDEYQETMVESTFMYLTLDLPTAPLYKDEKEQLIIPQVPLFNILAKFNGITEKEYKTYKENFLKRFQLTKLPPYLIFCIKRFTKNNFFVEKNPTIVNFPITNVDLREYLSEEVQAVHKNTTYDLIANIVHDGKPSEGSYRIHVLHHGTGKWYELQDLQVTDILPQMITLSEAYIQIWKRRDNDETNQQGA
Sequence of UniProt O00303 (O00303 whole entry): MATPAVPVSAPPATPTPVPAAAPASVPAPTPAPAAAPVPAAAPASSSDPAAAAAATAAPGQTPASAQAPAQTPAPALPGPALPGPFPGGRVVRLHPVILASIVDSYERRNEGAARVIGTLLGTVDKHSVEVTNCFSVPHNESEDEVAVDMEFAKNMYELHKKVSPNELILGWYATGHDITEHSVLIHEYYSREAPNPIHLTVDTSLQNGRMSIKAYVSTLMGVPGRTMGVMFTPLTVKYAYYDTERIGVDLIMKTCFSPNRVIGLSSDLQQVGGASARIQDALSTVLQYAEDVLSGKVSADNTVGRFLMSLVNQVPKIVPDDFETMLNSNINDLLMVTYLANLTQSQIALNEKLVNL
Sequence of UniProt Q4G0A6 (Q4G0A6 whole entry): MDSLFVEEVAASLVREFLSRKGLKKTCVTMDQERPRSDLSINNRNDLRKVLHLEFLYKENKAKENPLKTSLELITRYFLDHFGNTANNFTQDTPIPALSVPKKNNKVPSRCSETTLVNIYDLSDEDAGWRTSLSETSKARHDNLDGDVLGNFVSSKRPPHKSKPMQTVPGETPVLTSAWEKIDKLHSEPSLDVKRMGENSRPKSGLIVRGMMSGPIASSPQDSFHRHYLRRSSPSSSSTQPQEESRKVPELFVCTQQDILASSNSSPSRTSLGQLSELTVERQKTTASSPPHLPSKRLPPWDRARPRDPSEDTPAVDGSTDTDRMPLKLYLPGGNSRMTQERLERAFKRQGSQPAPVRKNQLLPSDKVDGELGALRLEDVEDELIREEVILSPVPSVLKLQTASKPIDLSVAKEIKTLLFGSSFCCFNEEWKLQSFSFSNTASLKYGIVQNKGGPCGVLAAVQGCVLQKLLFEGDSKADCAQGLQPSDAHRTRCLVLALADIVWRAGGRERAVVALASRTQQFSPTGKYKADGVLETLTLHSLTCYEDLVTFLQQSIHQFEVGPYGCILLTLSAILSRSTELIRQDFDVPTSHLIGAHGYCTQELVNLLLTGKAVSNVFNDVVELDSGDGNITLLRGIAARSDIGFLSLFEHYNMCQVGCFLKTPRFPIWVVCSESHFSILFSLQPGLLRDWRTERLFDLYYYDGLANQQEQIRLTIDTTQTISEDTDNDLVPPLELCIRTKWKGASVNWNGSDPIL
Sequence of UniProt Q9Y4E8 (Q9Y4E8 whole entry): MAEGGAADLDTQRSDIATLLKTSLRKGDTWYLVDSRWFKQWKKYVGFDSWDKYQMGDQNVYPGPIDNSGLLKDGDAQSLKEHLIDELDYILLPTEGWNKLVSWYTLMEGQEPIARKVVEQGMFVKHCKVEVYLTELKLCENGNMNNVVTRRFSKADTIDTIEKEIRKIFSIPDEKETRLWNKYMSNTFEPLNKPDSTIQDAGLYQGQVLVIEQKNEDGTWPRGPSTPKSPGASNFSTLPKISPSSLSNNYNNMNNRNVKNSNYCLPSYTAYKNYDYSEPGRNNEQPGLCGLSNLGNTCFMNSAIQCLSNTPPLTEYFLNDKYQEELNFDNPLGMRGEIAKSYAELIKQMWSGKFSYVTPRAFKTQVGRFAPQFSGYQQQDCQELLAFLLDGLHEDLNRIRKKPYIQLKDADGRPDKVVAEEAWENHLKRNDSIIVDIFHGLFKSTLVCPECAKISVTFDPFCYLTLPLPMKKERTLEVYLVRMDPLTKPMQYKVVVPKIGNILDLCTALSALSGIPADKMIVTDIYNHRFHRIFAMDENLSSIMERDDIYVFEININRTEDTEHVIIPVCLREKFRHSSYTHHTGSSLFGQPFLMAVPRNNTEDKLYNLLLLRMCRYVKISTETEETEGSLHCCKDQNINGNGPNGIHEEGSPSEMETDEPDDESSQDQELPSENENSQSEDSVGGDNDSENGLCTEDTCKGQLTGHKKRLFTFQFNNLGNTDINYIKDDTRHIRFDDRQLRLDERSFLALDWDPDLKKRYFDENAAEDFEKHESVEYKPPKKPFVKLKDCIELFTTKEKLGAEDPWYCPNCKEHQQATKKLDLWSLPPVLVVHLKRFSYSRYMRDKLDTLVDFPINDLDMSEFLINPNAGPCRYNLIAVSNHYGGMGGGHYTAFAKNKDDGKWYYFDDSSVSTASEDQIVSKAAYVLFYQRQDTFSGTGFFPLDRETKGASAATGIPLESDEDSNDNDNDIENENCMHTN
Sequence of UniProt Q01804 (Q01804 whole entry): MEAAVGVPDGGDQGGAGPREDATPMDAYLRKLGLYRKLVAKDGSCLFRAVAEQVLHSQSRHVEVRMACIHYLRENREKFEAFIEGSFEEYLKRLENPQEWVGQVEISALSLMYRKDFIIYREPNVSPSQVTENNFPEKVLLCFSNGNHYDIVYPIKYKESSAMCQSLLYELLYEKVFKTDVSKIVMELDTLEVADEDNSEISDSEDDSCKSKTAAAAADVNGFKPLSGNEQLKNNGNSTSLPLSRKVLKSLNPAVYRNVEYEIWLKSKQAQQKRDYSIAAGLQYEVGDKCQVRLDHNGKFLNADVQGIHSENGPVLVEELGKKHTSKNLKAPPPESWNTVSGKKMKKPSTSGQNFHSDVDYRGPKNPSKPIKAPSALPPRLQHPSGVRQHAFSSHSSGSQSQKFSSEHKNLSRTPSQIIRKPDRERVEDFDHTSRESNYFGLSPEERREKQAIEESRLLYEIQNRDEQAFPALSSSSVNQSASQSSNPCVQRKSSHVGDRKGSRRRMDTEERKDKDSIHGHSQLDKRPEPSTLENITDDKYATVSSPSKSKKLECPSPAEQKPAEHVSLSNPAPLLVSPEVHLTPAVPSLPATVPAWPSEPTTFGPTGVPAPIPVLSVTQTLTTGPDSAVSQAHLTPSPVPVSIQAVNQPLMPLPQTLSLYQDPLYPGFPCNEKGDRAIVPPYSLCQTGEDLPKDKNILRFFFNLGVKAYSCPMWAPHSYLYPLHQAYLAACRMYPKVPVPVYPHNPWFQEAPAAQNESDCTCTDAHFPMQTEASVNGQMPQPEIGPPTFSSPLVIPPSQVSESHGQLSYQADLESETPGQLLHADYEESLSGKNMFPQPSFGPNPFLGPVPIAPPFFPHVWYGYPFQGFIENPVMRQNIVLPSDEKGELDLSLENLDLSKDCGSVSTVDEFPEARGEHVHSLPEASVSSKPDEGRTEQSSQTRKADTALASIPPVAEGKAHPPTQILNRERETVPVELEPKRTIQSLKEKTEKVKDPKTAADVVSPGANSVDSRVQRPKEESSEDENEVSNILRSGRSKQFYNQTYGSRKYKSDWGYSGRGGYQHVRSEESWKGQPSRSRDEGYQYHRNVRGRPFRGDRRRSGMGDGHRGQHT
Sequence of UniProt P15374 (P15374 whole entry): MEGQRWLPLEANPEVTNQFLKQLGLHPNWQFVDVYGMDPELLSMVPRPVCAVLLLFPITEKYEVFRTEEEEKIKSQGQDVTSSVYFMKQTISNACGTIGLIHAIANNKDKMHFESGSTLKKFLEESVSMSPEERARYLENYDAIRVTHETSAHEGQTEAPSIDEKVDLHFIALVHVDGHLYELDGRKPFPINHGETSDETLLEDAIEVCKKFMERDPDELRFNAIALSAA
Sequence of UniProt Q70EL2 (Q70EL2 whole entry): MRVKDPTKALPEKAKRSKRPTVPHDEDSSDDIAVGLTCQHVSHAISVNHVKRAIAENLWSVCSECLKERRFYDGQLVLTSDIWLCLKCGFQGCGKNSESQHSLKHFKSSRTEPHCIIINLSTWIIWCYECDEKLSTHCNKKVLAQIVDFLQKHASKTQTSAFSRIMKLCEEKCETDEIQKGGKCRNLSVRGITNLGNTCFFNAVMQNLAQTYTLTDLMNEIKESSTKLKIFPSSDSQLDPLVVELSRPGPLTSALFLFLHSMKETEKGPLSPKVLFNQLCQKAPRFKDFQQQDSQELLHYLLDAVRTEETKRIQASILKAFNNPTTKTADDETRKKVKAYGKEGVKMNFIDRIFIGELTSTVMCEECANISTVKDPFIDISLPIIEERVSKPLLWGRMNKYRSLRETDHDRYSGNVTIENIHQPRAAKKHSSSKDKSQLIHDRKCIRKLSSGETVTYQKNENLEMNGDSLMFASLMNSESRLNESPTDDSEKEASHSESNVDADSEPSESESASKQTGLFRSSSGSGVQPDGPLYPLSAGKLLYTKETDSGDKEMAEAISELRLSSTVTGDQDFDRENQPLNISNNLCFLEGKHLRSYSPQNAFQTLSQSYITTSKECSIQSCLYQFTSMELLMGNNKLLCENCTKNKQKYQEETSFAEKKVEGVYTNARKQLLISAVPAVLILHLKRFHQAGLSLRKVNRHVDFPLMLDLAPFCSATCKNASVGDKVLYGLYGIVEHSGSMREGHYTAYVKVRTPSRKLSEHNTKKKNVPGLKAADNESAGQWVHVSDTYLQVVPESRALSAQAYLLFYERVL

Compound in the first assay: OC1CN(Cc2sccc12)C(=O)CCl
The assay is described as follows: log2 ratio of Biotin-Ahx-Ub-VS probe labelling (compound/DMSO); higher = less target engagement, active = hit call of the paper (q ≤ 0.05, log2 ratio ≤ -1). To be noted: compound concentration: 50uM; treatment time: 3 h. As to the method:
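Round 2 competitive ABPP in HEK293T lysate. Purified HTC-D2B compounds were tested at 50 and 200 µM for 3 h, followed by Biotin-Ahx-Ub-VS enrichment and diaPASEF LC-MS/MS. Values are the average log2 ratio (compound/DMSO) from an unpaired t-test (n=3 treated, n=26 DMSO).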
As for EIF3F (UniProt O00303), the “log2 ratio of Biotin-Ahx-Ub-VS probe labelling” value (“log2 ratio” below) was -0.0817.

Take BAP1 (UniProt Q92560): the “log2 ratio” value was -0.416.

Consider USP12 (UniProt O75317), for which the “log2 ratio” value is -0.0752.

Regarding USP10 (UniProt Q14694), the “log2 ratio” value is -0.166.

UniProt Q70EL2: the “log2 ratio” value was 0.0417.

USP14 (UniProt P54578): the “log2 ratio” value was -0.385.

Turning to USP8 (UniProt P40818), the “log2 ratio” value was -0.266.

With FAM105A (UniProt Q9NUU6), the “log2 ratio” value was -0.0183.

Take MINDY4 (UniProt Q4G0A6): the “log2 ratio” value is 0.0365.

On to UniProt Q5T2D3, for which the “log2 ratio” value was -0.17.

On to USP16 (UniProt Q9Y5T5), for which the “log2 ratio” value was -0.903.

Take USP15 (UniProt Q9Y4E8): the “log2 ratio” value is -0.214.

OTUD4 (UniProt Q01804): the “log2 ratio” value was -0.695.

Consider USP39 (UniProt Q53GS9), for which the “log2 ratio” value was -0.0158.

As to UCHL3 (UniProt P15374), the “log2 ratio” value is -0.332.

USP7 (UniProt Q93009): the “log2 ratio” value was -0.155.

As for USP24 (UniProt Q9UPU5), the “log2 ratio” value was -0.165.

Regarding USP4 (UniProt Q13107), the “log2 ratio” value was -0.154.

Turning to USP22 (UniProt Q9UPT9), the “log2 ratio” value was 0.0108.

On to UCHL5 (UniProt Q9Y5K5), for which the “log2 ratio” value is -0.2.

Still in this assay, the particulars now being: compound concentration: 200uM; treatment time: 3 h.
EIF3F (UniProt O00303): the “log2 ratio” value was 0.103.

Consider BAP1 (UniProt Q92560), for which the “log2 ratio” value is -0.818.

For USP12 (UniProt O75317), the “log2 ratio” value is -0.294.

Take USP10 (UniProt Q14694): the “log2 ratio” value was -0.00161.

UniProt Q70EL2: the “log2 ratio” value was -0.242.

In the case of USP14 (UniProt P54578), the “log2 ratio” value was -0.604.

On to USP8 (UniProt P40818), for which the “log2 ratio” value was -0.144.

As for FAM105A (UniProt Q9NUU6), the “log2 ratio” value is 0.114.

For MINDY4 (UniProt Q4G0A6), the “log2 ratio” value is 0.686.

Take UniProt Q5T2D3: the “log2 ratio” value is -0.0768.

Regarding USP16 (UniProt Q9Y5T5), the “log2 ratio” value is -0.0352.

On to USP15 (UniProt Q9Y4E8), for which the “log2 ratio” value is -0.404.

As to OTUD4 (UniProt Q01804), the “log2 ratio” value was -1.48 (active).

Regarding USP39 (UniProt Q53GS9), the “log2 ratio” value was 0.0541.

With UCHL3 (UniProt P15374), the “log2 ratio” value was -0.337.

In the case of USP7 (UniProt Q93009), the “log2 ratio” value was -0.426.

With USP24 (UniProt Q9UPU5), the “log2 ratio” value was -0.557.

Regarding USP4 (UniProt Q13107), the “log2 ratio” value is 0.0977.

On to USP22 (UniProt Q9UPT9), for which the “log2 ratio” value was -0.267.

Turning to UCHL5 (UniProt Q9Y5K5), the “log2 ratio” value is -0.0949.
